# PubChem BioAssay
# Several values for one entry are separate records, joined by “and”; a condition that tells them apart may be missing. Equal values may be shown once. Activity calls are given as the source filed them. Cut-off read from the data, not from the text of the source: active = fold change permeability below about 0.7 or above about 1.3; inactive = in between.
# Assay: modulators of brain endothelial barrier permeability, primary screen, cell-based, FITC-avidin fluorescence, HTS (AID 1963498); note: test concentration not given here
# Details: actives lie on both sides
row,Structure (SMILES),fold change permeability
1,CC[C@@]1(O)C(=O)OCc2c1cc1n(c2=O)Cc2cc3ccccc3nc2-1,1.4 (active)
2,C[N+]1(C)CCN(c2ccccc2)CC1,1.2 (inactive)
3,NC(=O)CN1CCCC1=O,1.2 (inactive)
4,Cc1ncc(CNC(=O)N(CCCl)N=O)c(N)n1,0.9 (inactive)
5,CC1=NN=C(c2ccc(N)cc2)c2cc3c(cc2C1)OCO3,1.1 (inactive)
6,CCCN(CCC)CCc1ccc(O)c(O)c1,0.8 (inactive)
7,CCc1c(C(=O)C(N)=O)c2c(OCC(=O)O)cccc2n1Cc1ccccc1,1.1 (inactive)
8,CC(N)[C@H](O)c1ccc(O)c(O)c1 (stereo partly specified),1 (inactive)
9,CC(C)NP(=O)(NC(C)C)OP(=O)(NC(C)C)NC(C)C,1.1 (inactive)
10,NC(CP(=O)(O)O)C(=O)O (stereo unspecified),1 (inactive)
11,COC(=O)N1CCN(C(=O)Cc2ccc(Cl)c(Cl)c2)C(CN2CCCC2)C1 (stereo unspecified),1.3 (active)
12,CC(=O)c1c(O)c(C)c(O)c(Cc2c(O)c3c(c(C(=O)/C=C/c4ccccc4)c2O)OC(C)(C)C=C3)c1O,2 (active)
13,CC[N+](CC)(CC)CC,1.1 (inactive)
14,NCC1(CC(=O)O)CCCCC1,0.9 (inactive)
15,CCN1C[C@]2(COC)[C@H](O)C[C@H](OC)[C@]34C1[C@H]([C@H](OC)[C@H]23)[C@]1(OC(C)=O)[C@H]2[C@@H](OC(=O)c3ccccc3)[C@](O)(C[C@H]24)[C@@H](OC)[C@@H]1O,1 (inactive)
16,C[C@@H](N)Cc1cnc[nH]1,0.9 (inactive)
17,CCN(CC)c1ncnc2c1ncn2[C@@H]1O[C@H](COP(=O)(O)OP(=O)(O)C(Br)(Br)P(=O)(O)O)[C@@H](O)[C@H]1O,1.1 (inactive)
18,C=C(C)[C@H]1Cc2c(ccc3c2O[C@@H]2COc4cc(OC)c(OC)cc4[C@@H]2C3=O)O1,1.7 (active)

row,Structure (SMILES),fold change permeability
1,NC1CCc2cc(O)c(O)cc2C1 (stereo unspecified),0.7 (active)
2,CC(C)(C)c1o[nH]c(=O)c1CC(N)C(=O)O (stereo unspecified),1.1 (inactive)
3,CCOC(=O)c1ccc(-c2ccc(OC(=O)N(C)Cc3cccc(-c4ccncc4)c3)cc2)cc1,1.2 (inactive)
4,COc1ccc2[nH]c3c(c2c1)CCNC3,1 (inactive)
5,CCCCCN(C)CCC(O)(P(=O)(O)O)P(=O)(O)O,1.8 (active)
6,CCCC[N+]1(C)C2CC(OC(=O)[C@H](CO)c3ccccc3)CC1C1OC12 (stereo partly specified),0.8 (inactive)
7,NC(CCP(=O)(O)O)C(=O)O (stereo unspecified),1 (inactive)
8,CCCN1CCC[C@H](c2cccc(O)c2)C1,1 (inactive)
9,CCC1(c2ccc(N)cc2)CCC(=O)NC1=O (stereo unspecified),1 (inactive)
10,CS(=N)(=O)CC[C@H](N)C(=O)O (stereo partly specified),0.8 (inactive)
11,COc1cc(C(O)CN)ccc1O (stereo unspecified),0.9 (inactive)
12,COc1cc2c3c(c1OC)-c1ccccc1C[C@H]3N(C)CC2,1.9 (active)
13,NC(Cc1cc(O)c(O)cc1O)C(=O)O (stereo unspecified),0.9 (inactive)
14,NN=C(N)N,1.2 (inactive) and 1 (inactive)
15,CC(C)[C@H]1CN[C@H](C(=O)O)[C@H]1CC(=O)O,1.1 (inactive)
16,NNC(N)=O,1 (inactive)
17,CNCC(O)c1ccc(O)cc1 (stereo unspecified),0.7 (active)
18,O=c1[nH]oc2c1CCNC2,1.4 (active)
